Screening data from PubChem BioAssay.
Compounds with a hit are over-represented: about 4% of the library has one in this group of screens.
CSC inhib: cancer stem cell inhibition; AID 2717; 1.1% of 300,000 active; inhibition, % at 7.5 µM; cancer stem cell-like cells viability, luminescence; in the data active = inhibition above about 75%; inconclusive = no clear call, values can overlap the other calls; tested in HMLE shEcad cells
Beta apoptosis: beta cell apoptosis inhibition; protection from apoptosis, % (test concentration not listed); 0.8% of 300,000 active; INS-1E cytokine-induced death, ATP luminescence, 48 h; percent of positive-control rescue, neutral wells zero;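 active = Every replicate reaches about 75%, or at least half do and their mean reaches it too, limit read from the data; inconclusive = At least half of replicates reach the limit but their mean does not; inactive = Under half of replicates reach the limit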;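 also: 0% = cytokine-treated negative control wells and 100% = positive control rescue; higher means more ATP so stronger rescue from cytokine killing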
Shn3 3UTR inh: inhibitors of Schnurri-3 3'UTR reporter in osteoblasts. Clone20 osteoblast Shn3 3'UTR firefly luciferase, 24 h. inhibition, % at 12.5 µM. 0.52% of 360,000 active. AID 588674;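 active = mean inhibition of at least 75% with every replicate also reaching 75%; inconclusive = mean inhibition at least 75% but some replicate below; inactive = mean inhibition below 75%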;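 also: 0% = median of neutral control wells and 100% = pilot-screen positive control compound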
Mdm2 MdmX PPI: human Mdm2/MdmX binding inhibition; O15151+Q00987; SaOS-2 split-luciferase Mdm2/MdmX complementation, luminescence; inhibition, % at 8 µM; 3% of 330,000 active;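 active = inhibition of at least 50% at 8 µM in the primary screen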
Target sequence (O15151 whole entry, looked up): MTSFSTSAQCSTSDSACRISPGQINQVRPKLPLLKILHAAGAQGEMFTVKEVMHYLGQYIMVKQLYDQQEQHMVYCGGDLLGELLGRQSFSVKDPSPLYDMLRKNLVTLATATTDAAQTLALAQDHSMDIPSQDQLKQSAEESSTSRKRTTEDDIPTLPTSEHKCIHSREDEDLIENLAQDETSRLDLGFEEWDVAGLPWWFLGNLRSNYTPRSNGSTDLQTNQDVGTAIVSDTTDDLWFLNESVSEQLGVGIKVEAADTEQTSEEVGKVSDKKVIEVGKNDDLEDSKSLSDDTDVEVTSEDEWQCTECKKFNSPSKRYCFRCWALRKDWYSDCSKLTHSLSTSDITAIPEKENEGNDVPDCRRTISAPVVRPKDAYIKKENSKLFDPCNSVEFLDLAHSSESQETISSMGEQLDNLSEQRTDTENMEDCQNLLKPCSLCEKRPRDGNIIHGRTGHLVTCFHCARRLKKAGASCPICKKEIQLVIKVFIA
Target sequence (Q00987 whole entry, looked up): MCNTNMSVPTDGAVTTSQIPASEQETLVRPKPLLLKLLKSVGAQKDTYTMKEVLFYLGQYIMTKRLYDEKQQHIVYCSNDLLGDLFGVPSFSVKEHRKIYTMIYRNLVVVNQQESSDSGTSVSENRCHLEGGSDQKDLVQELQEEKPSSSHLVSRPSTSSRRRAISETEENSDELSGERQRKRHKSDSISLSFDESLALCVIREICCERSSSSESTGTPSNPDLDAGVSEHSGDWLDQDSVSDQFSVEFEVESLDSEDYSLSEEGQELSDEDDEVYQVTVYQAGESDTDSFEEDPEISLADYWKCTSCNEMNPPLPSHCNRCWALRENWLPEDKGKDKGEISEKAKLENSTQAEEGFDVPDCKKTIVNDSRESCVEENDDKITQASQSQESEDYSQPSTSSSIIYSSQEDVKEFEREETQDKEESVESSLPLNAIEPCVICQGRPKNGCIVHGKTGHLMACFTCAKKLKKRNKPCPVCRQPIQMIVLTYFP
PAX8 reporter: PAX8 transcriptional activity inhibition; AID 652154; inhibition, % at 12.6 µM; RMG-I TPO-luciferase reporter, SteadyGlo, 24 h; 1.2% of 360,000 active;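 active = mean replicate inhibition at least 60% with every replicate also reaching 60%; inconclusive = only one of the two criteria is met; inactive = mean below 60% and not all replicates reaching 60%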;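 also: luciferase light reporting Pax8 driven TPO promoter activity; plate controls were median of neutral control wells for no effect and mitoxantrone controls for full effect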
Gli-Sufu block: Gli-Sufu pathway antagonism; Sufu-KO-LIGHT fibroblasts, Gli luciferase reporter luminescence; inhibition, % at 5 µM; 0.74% of 340,000 active;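 active = inhibition above about 55%, limit read from the data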;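 also: 0% = DMSO-treated cells and 100% = wells with medium but no cells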
Mdm2-MdmX conf: human Mdm2/MdmX binding inhibition, confirmed; shares compounds with Mdm2 MdmX PPI; luminescent assay; inhibition, % at 8 µM; 55% of 10,000 active; AID 489028; in the data active = inhibition above about 40%
Full FLuc ctr: counter-screen for Mdm2/MdmX inhibitors: full-length luciferase | shares compounds with Mdm2 MdmX PPI | SaOS-2 full-length luciferase counterscreen, luminescence | inhibition, % at 8 µM | 77% of 6,200 active;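 active = mean inhibition at 8 µM reaching about 37%, which flags the compound as non-specific, limit read from the data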;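 also: p53-null SaOS-2 cells with luciferase driven by a doxycycline-inducible promoter; compound on cells about two nights before reading with doxycycline added after day one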
* hit, by the source's call; ? = inconclusive; / = no result given; ! = not active in a repeat.

SMILES | CSC inhib | Beta apoptosis | Shn3 3UTR inh | Mdm2 MdmX PPI | PAX8 reporter | Gli-Sufu block | Mdm2-MdmX conf | Full FLuc ctr
CCOC(=O)CS(=O)(=O)c1nc(-c2ccccc2)cc(C(F)(F)F)n1 | 99* | 96* | 97* | 101* | / | -4 | 98* | 0
COC(=O)C(NC(=O)c1ccccc1)c1ccccc1 (stereo unspecified) | 1 | 1 | 4 | 6 | / | -3 | / | /
COC(=O)c1ccc(NC(=O)c2nc(S(=O)(=O)Cc3cccc(C)c3)ncc2Cl)cc1 | 110* | 75* | 95* | 76* | 26 | 2 | 91* | 52*
COc1cc(OC)cc(-c2nnc(NC(=O)CCS(=O)(=O)c3ccc(F)cc3)o2)c1 | 21 | -3 | -10 | 59* | 20 | 1 | 55* | 65*
COc1ccc(C2CC(c3cccs3)=NN2C(=O)CCl)cc1OC (stereo unspecified) | 72 | -36 | 49 | 99* | -3 | 8 | 100* | 49*
COc1cc(Br)cc(/C=C/c2ccc3cccc(O)c3n2)c1OC | 52 | 16 | 1 | 65* | 36 | 7 | 26 | /
Cc1ccc(S(=O)(=O)n2nc(-n3c(C)ccc3C)c3c(F)cccc32)c2ccccc12 | 31 | 0 | 19 | 50* | 33 | 15 | 3 | /
O=C(C[C@H]1CC[C@H](NC(=O)C2CCC2)[C@H](CO)O1)NCc1ccccc1Cl | / | / | / | / | -24 | / | / | /
CCCc1nc2oc3c(Cl)ncnc3c2c2c1CCCC2 | 2 | -8 | 7 | 100* | 10 | 1 | 12 | /
Cc1cc(C(=O)CSc2ccc(F)cc2)cc(C)c1OC(=S)N(C)C | / | -3 | 32 | 58* | / | -8 | 84* | 107*
FC(F)(F)c1cnc(NNC(=S)Nc2ccccc2Cl)c(Cl)c1 | 49 | 112* | 24 | 86* | 74* | 26 | 22 | /
CCCN1C[C@H](C)[C@@H](OC)CN(C)C(=O)c2cc(NC(=O)NC3CCCC3)ccc2OC[C@@H]1C | / | / | / | / | -25 | / | / | /
CC(C)c1cn(CC[C@@H]2CC[C@H](NS(=O)(=O)c3ccc(Cl)cc3)[C@@H](CO)O2)nn1 | / | / | / | / | 3 | / | / | /
Cc1cccc(C)c1OCc1nnc(SCC(=O)Nc2cccc(C(=O)N3CCOCC3)c2)n1C | -16 | 6 | 14 | 53* | 2 | 1 | 7 | /
O=C1NC[C@H](c2ccccc2)OC(=O)[C@H](Cc2ccc(F)cc2)C/C=C\C[C@H]1CC(=O)N(CCO)Cc1ccccc1 | 36 | -1 | 16 | 81* | 83* | 9 | 63* | 47*
C[C@@H]1CN([C@@H](C)CO)C(=O)c2cc(NS(C)(=O)=O)ccc2O[C@@H]1CN(C)Cc1ccc(C(=O)Nc2ccccc2N)cc1 | / | / | / | / | 2 | / | / | /
CC/C(=N/Nc1cccc(Cl)c1)c1cnnc(SC)n1 | -1 | -5 | -13 | 54* | -13 | 0 | 39 | 71*
CCC(=O)Nc1ccc2c(c1)OC[C@@H](C)N(Cc1ccccn1)C[C@H](C)[C@H](OC)CN(C)C2=O | / | / | / | / | -3 | / | / | /
CC(=O)c1c(C)[nH]c(C(=O)CSc2nnc(-c3ccccc3)n2Cc2ccc3c(c2)OCO3)c1C | 2 | -3 | 11 | 77* | / | -11 | 30 | /
COC(=O)c1ccc(-n2c(C)cc(C(=O)COC(=O)C3=COCCO3)c2C)cc1 | / | 6 | 2 | 13 | -16 | -7 | / | /
NC(=O)NCCCC(NC(=O)c1ccc(C#CC2(O)CCCCC2)cc1)C(=O)O (stereo unspecified) | 4 | 5 | -1 | 61* | -6 | 0 | 6 | /
O=C(Cc1ccccc1)Nc1ncnc2c1C(c1ccccc1)c1c(ccc3ccccc13)O2 (stereo unspecified) | 42 | 13 | 25 | 90* | ? | 8 | 23 | /
CC(=O)N1CC[C@@H]2[C@H]1c1cc(-c3ccc(C#N)cc3)ccc1N(C)[C@H]2CO | / | / | / | / | 6 | / | / | /
COc1ccccc1N1CCN(C(=O)c2ccc(CSc3ccccc3)cc2)CC1 | 58 | 7 | -14 | -17 | 11 | 2 | / | /
CCNC(=O)Nc1ccc2c(c1)C(=O)N(C)[C@@H]1CC[C@@H](CC(=O)N[C@H](C)c3ccccc3)O[C@H]1CO2 | / | / | / | / | -18 | / | / | /
SMILES | CSC inhib | Beta apoptosis | Shn3 3UTR inh | Mdm2 MdmX PPI | PAX8 reporter | Gli-Sufu block | Mdm2-MdmX conf | Full FLuc ctr
CCOc1ccc(NC(=O)C(Cc2ccccc2)N2C(=O)c3cccc4cccc(c34)C2=O)cc1 (stereo unspecified) | 1 | 13 | 5 | 50* | 27 | 0 | 47* | 98*
C[C@@H]1CN([C@H](C)CO)C(=O)c2cccc(NC(=O)Nc3ccc(C(F)(F)F)cc3)c2O[C@@H]1CN(C)S(=O)(=O)c1ccc(F)cc1 | / | / | / | / | -11 | / | / | /
Cc1sc(NC(=O)CCl)c(C(=O)c2ccccc2)c1C | 15 | 8 | 12 | 54* | 11 | 0 | 4 | /
COc1cc(-c2nnc(NC(=O)CCS(=O)(=O)c3ccccc3)o2)cc(OC)c1OC | 1 | / | -8 | 79* | 24 | -16 | 65* | 63*
CCOC(=O)C1=C(C)N=c2s/c(=C\c3ccc(OC(C)=O)c(OCC)c3)c(=O)n2C1/C=C/c1ccccc1 (stereo unspecified) | -2 | -2 | 7 | 27 | 1 | -1 | / | /
COc1cccc(NC(=O)c2ccc(CN3CCN(c4ccccc4)CC3)cc2)c1 | -15 | -17 | 23 | 57* | / | 3 | 32 | /
COc1cc(Cl)c(C)cc1NCC(=O)Nc1cccc(S(=O)(=O)N2CCCC2)c1 | / | -2 | 15 | 51* | 15 | -15 | 14 | /
COc1cccc(NC(=O)N2CC(=O)N3[C@@H](CO)[C@@H](c4ccc(C#CC5CCCC5)cc4)[C@@H]3C2)c1 | / | / | / | / | 13 | / | / | /
Cc1ccc(C(=O)O/N=C(\N)c2ccc(Br)cc2)cc1C | 0 | -2 | -52 | 99* | / | -43 | 83* | 116*
O=C(C[C@H]1C=C[C@H](NC(=O)C2CCC2)[C@@H](CO)O1)Nc1nccs1 | / | / | / | / | 4 | / | / | /
COC(=O)[C@H]1[C@H](CO)[C@H]2Cn3c(ccc(-c4ccncc4)c3=O)[C@H]2N1Cc1cccc(F)c1 | / | / | / | / | 20 | / | / | /
N#C[C@H]1[C@@H](c2ccccc2)[C@@H](CO)N1S(=O)(=O)c1ccc(-c2ccccc2)cc1 | / | / | / | / | 24 | / | / | /
C=CC(=O)NCC1OCCc2ccccc21 (stereo unspecified) | -9 | 0 | 7 | -9 | 7 | -1 | / | /
CCN(CC)c1ccc(N2C(=O)/C(=C/c3cccs3)SC2=S)cc1 | 0 | 3 | -3 | 52* | 1 | -2 | 20 | /
COc1ccc(CNC(=O)Cn2ncn3cccc3c2=O)cc1 | / | 2 | / | 18 | -41 | / | / | /
